Data on nine molecules can be found in PubChem BioAssay (NCATS).

Experiment [1] deals with Lysosomal acid glucosylceramidase (Homo sapiens) (UniProt P04062). Nature of the experiment: Glucocerebrosidase-p2 (AID 348; in the data active = potency below about 10 µM; also: potency is read from the fitted curve at half-maximal effect). To be noted: purified GBA, blue fluorogenic substrate, 40 min. In short, it runs like this:
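Compounds titrated from 0.6 nM upwards against 0.2 nM enzyme in pH 5.9 citric acid/KH2PO4, taurocholate, tween-20; blue fluorogenic substrate 80 uM, 40 min room temperature, stopped and read Ex 365/Em 440 for AC50.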

Experiment [2] in a line: AP1 Signaling Pathway (AID 357; active = well fitted curve in either direction with a large enough effect, not every such curve was filed as active;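 also: ME-180 reporter cells stimulated with EGF at its EC50 level; % is scaled to controls: 0 for no effect and ±100 for the full control effect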). To be noted: ME-180 AP-1-bla reporter, EGF-induced, beta-lactamase ratio, 5 h; at 7.69 µM (top of the series) unless noted. In short, it runs like this:
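Cells are seeded overnight, exposed to compound titrations and an EC50 level of EGF for 5 hours at 37 °C, then loaded with CCF4 dye for 2.5 hours. Beta-lactamase activity under the AP-1 element is read as a blue/green ratio.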

Experiment [3] concerns the target Cytochrome P450 1A2 (Homo sapiens) (UniProt P05177). The experiment can be described thus: p450-cyp1a2 (AID 410; calls by dose curve; also: potency is read from the fitted curve at half-maximal effect). Conditions: recombinant CYP1A2, luciferin-ME demethylation, luminescence; series mostly up to 57 µM. A digest of the protocol: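 Human CYP1A2 (20nM) demethylated Luciferin-ME at its Km (100uM) in 100mM KPO4. After 10 min compound preincubation, NADPH regeneration ran the reaction 60 min at room temperature. Luciferin was read by luminescence, normalized to 57 uM furafylline.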

A short description of experiment [4]: NFAT Signaling Pathway (AID 444; active = well fitted curve in either direction with a large enough effect, not every such curve was filed as active;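 also: carbachol stimulus at about its EC50 of 1 µM final; % is scaled to controls: 0 for no effect and ±100 for the full control effect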). Conditions: Jurkat NFAT-bla M1, carbachol, beta-lactamase ratio, 5 h; at 7.69 µM (top of the series) unless noted. A digest of the protocol: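 Read-out: CCF4 FRET ratio (460 nm/530 nm) after 1 h RT dye loading, used for %activity and AC50 from titration series. Cells: Jurkat NFAT-β-lactamase/M1 line, treated with compound plus 1 uM carbachol for 5 h, 37 °C.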

Experiment [5] can be described thus: Stat Signaling Pathway (AID 446; active = well fitted curve in either direction with a large enough effect, not every such curve was filed as active;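 also: ME-180 cervical cancer cells given 40 pM IL-6 alongside compound; SIE-controlled beta-lactamase reporter measured as 460/530 nm FRET emission ratio; % is scaled to controls: 0 for no effect and ±100 for the full control effect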). To be noted: ME-180 (cervical carcinoma) SIE beta-lactamase reporter, IL-6 stimulated, 5 h; at 7.69 µM (top of the series) unless noted. In short, it runs like this:
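IL-6/STAT signaling read in ME-180 cells via an SIE beta-lactamase reporter. Stimulus was 40 pM IL-6 (its AC50) for 5 hrs, so both activation and inhibition register.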

The target in experiment [6] is Glucocorticoid receptor (Homo sapiens) (UniProt P04150). Nature of the experiment: GR-GFP Redistribution (AID 450;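 active = compounds whose dose series gives a full or clear partial fitted curve of increased nuclear translocation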; also: potency is read from the fitted curve at half-maximal effect). Conditions: U2OS GR-GFP nuclear translocation, laser cytometry, 2 h.
Experiment [7] shares this target. The experiment can be described thus: GR-EFC Redistribution (AID 451; calls by dose curve; also: potency is read from the fitted curve at half-maximal effect). Conditions: CHO-K1 GR-EFC translocation, beta-gal luminescence, 2 h. A digest of the protocol: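 Translocation of GR-ED fusion to nuclear EA restores b-gal, read by luminescence after 1 h room-temperature detection. Engineered CHO-K1 biosensor cells, 1,000/well, exposed 2 h at 37 C to titrations up to 46 uM final.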

For experiment [8], the target named is Mitogen-activated protein kinase 10 (Mus musculus) (UniProt Q61831). Nature of the experiment: JNK3 AlphaScreen Assay (AID 530; active = well fitted curve in either direction with a large enough effect, not every such curve was filed as active;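 also: kinase came from lysate of stimulated human HepG2 cells; signal reports phosphorylation of biotinylated GST-cJun 1-79 at Ser73 with 10 µM ATP; % is scaled to controls: 0 for no effect and ±100 for the full control effect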). Conditions: JNK3 lysate, c-Jun phosphorylation; series mostly up to 57.1 µM. A digest of the protocol: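 Room-temperature AlphaScreen kinase assay; pre-activated HepG2 lysate as JNK3 source, biotin-GST-cJun(1-79) substrate, 10 uM ATP, compound 15 min preincubation.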
(Alpha assays give light when donor and acceptor beads are brought close together.)

Experiment [9] has as its target 3',5'-cyclic-AMP phosphodiesterase 4B (Homo sapiens) (UniProt Q07343). The experiment can be described thus: qHTS Assay for Inhibitors of PDE-IV (AID 607; active = well fitted activation curve with a large enough effect in the main read-out, with a control signal flat, not every such curve was filed as active; also: % of control where 0% means no effect). To be noted: HEK293 ACTOne CNG channel cells, membrane potential fluorescence; series mostly up to 22.9 µM. A digest of the protocol:
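Live HEK293 cells with a modified cyclic nucleotide-gated (CNG) channel report intracellular cAMP via membrane-potential dye fluorescence (ex 535/em 590 nm). Endogenous PDE-IV was targeted. Compounds were tested at up to 22.9 uM final; RO 20-1724 100 uM served as control.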
(In general: In qHTS, concentration-response curves come from the screen itself.)

Experiment [10] can be described thus: qHTS Assay for Lipid Storage Modulators (AID 1519; calls by dose curve). Conditions: Drosophila S3 cells, BODIPY lipid droplet/cell ratio, laser cytometry, cells loaded with oleic acid; for activity change, negative = inhibition: at 57.5 µM (top of the series). In short, it runs like this:
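Cells seeded at 5,000 per well were treated with compounds over a concentration series and loaded with oleic acid (400 uM, as added). Lipid droplet fluorescence (488 nm excitation, 500-530 nm channel) was read by laser-scanning cytometry and normalized to 20 uM Triacsin C.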

In experiment [11] the target is Dual specificity protein kinase CLK4 (Homo sapiens) (UniProt Q9HAZ1). The experiment can be described thus: qHTS Assay for Inhibitors of CDC-like Kinase 4 (Kinase-Glo Assay) (AID 1770). Also: nearly all actives have a fitted effect of over 65% in size. Also: potency is read from the fitted curve at half-maximal effect. Conditions: recombinant Clk4, Kinase-Glo ATP depletion luminescence; series mostly up to 66.7 µM. In short, it runs like this: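 Readout: Kinase-Glo luminescence from ATP left after a 4.5 h room-temperature reaction of 25 nM Clk4 with 100 uM RS peptide and 1 uM ATP (final). Buffer: 25 mM Tris pH 7.5, 10 mM MgCl2.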

The target is the same in experiment [12]. Nature of the experiment: qHTS Assay for Inhibitors of CDC-like Kinase 4 (ADP-Glo Assay) (AID 1771). Also: nearly all actives have a fitted effect of over 70% in size. Also: potency is read from the fitted curve at half-maximal effect. Conditions: recombinant CLK4, ADP-Glo luminescence; series mostly up to 80 µM. A digest of the protocol: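 Clk4 (25 nM) was incubated 1 hr at room temperature with 100 uM RS repeat peptide and 1 uM ATP in buffer with 2 mM MgCl2, 0.5 mM EGTA, 2.5 mM DTT. ADP formed was quantified by ADP-Glo luminescence.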

Experiment [13] has the same target. The experiment can be described thus: qHTS Assay for Inhibitors of CDC-like Kinase 4 (ADP-FP Assay) (AID 1795). Also: nearly all actives have a fitted effect of over 60% in size. Also: potency is read from the fitted curve at half-maximal effect. Conditions: Transcreener ADP fluorescence polarization; series mostly up to 50 µM. A digest of the protocol: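 FP readout: Orange Transcreener ADP2 tracer (4 nM) plus ADP antibody, read after 30 min at room temperature. Kinase step: 6.25 nM Clk4, 100 uM RS peptide, 1 uM ATP, pH 7.5, 1 h.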

The target in experiment [14] is Ubiquitin carboxyl-terminal hydrolase 1 (Homo sapiens) (UniProt O94782). Nature of the experiment: Inhibitors of USP1/UAF1: Pilot qHTS (AID 504865).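 Also: rhodamine fluorescence freed from ubiquitin-rhodamine substrate followed over time; top concentration of the series differs between compounds; % is scaled to controls: 0 for no effect and ±100 for the full control effect; nearly all actives have a fitted effect of over 35% in size.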 To be noted: purified USP1/UAF1, Ub-rhodamine cleavage fluorescence; series mostly up to 54.9 µM. In short, it runs like this:
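1nM USP1/UAF1 + cpd, 15 min RT; start w/ Ub-Rho 150nM final; kinetic FL 480/540 nm, 6 reads q60 s. Buffer 50mM HEPES pH 7.8, 0.5mM EDTA, 1mM TCEP, 0.01% Tween-20, 0.1 mg/ml BSA.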

For experiment [15], the target named is Cytochrome P450 3A4 (Homo sapiens) (UniProt P08684). The experiment can be described thus: qHTS Assay for Inhibitors and Substrates of Cytochrome P450 3A4 (AID 884). Also: nearly all actives have a fitted effect of over 50% in size. Also: potency is read from the fitted curve at half-maximal effect. To be noted: recombinant CYP3A4, Luciferin-PPXE luminescence; series mostly up to 57.1 µM. In short, it runs like this: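 20 nM human CYP3A4 with 25 uM Luciferin-PPXE (at KM) in 200 mM KPO4, preincubated 10 min with compound; NADPH regeneration started a 60 min RT reaction. Luciferin detected by luminescence, normalized to 57 uM ketoconazole as full inhibition.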

For experiment [16] the target is unchanged. Nature of the experiment: qHTS Assay for Activators of Cytochrome P450 3A4 (AID 885). Also: nearly all actives have a fitted effect of over 65% in size. Conditions: recombinant CYP3A4, Luciferin-PPXE luminescence, 60 min; series mostly up to 57.1 µM. A digest of the protocol:
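Quantitative HTS format: compounds preincubated with 20nM human CYP3A4 and Luciferin-PPXE substrate at KM, reaction started by NADPH regeneration, stopped after 60 min, luciferase luminescence read 20 min later.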

A short description of experiment [17]: Confirmation and Secondary Assay for Modulators of Hemoglobin Beta Chain Splicing at IVS2 654 locus (AID 910).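 Also: HeLa cells stably carrying EGFP split by mutant beta-globin IVS2-654 intron; per-well total GFP intensity by laser scanning cytometry after 2-day treatment; potency is read from the fitted curve at half-maximal effect; potency of activators that raise GFP signal by restoring correct splicing.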 Conditions: HeLa EGFP-654 splicing reporter, GFP fluorescence, 48 h; series mostly up to 38.3 µM. In short, it runs like this:
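Readout: per-well total peak green fluorescence (488 nm ex, 500–520 nm em) from objects 5–250 µm, reflecting correct splicing of an EGFP-654 reporter. Compounds were applied for 2 days at 37 °C to overnight-plated HeLa EGFP-654 cells; controls were DMSO and 500 nM IVS2-654 PNA.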

For experiment [18], the target named is Rap guanine nucleotide exchange factor 3 (Homo sapiens) (UniProt O95398). The experiment can be described thus: Confirmatory qHTS for agonist of cAMP-regulated guanine nucleotide exchange factor 3 (EPAC1) (AID 1645881).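 Also: EPAC1 catalysed release of BODIPY-GDP from Rap1B seen as fluorescence loss; 100% = effect of cAMP agonist control; nearly all actives have a fitted effect of over 75% in size.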 Conditions: EPAC1 Rap1B BODIPY-GDP exchange fluorescence; series mostly up to 154 µM.
Where [19] appears, read: measured here: cell count channel max response.
Setting [20] is: measured here: lipid channel max response.

Inconclusive results are not listed. The source made the active and inactive calls. Unless noted, calls follow the shape of the dose curve; as a rule, active = well fitted curve in the direction sought with a large enough effect; inconclusive = small, poorly fitted or top-dose-only effect, or another doubt; inactive = no such curve, though single readings can be large; an effect the other way counts as inactive or inconclusive.

Chain of Cytochrome P450 1A2 (Homo sapiens) (P05177 whole entry, looked up): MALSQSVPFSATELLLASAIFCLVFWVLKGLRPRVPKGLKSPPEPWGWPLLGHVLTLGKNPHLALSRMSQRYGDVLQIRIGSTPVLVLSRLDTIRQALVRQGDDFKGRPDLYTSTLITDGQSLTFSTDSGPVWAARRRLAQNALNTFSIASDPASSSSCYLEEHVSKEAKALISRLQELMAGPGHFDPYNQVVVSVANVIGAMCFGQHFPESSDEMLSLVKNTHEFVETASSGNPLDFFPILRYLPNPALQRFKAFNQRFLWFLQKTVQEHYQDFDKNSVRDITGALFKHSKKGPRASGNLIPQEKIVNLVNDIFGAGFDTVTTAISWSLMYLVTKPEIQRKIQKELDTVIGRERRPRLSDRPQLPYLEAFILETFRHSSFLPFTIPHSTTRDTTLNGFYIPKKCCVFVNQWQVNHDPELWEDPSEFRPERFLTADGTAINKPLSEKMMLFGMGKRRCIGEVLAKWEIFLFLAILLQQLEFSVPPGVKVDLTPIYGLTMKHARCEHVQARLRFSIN
Chain of 3',5'-cyclic-AMP phosphodiesterase 4B (Homo sapiens) (Q07343 whole entry, looked up): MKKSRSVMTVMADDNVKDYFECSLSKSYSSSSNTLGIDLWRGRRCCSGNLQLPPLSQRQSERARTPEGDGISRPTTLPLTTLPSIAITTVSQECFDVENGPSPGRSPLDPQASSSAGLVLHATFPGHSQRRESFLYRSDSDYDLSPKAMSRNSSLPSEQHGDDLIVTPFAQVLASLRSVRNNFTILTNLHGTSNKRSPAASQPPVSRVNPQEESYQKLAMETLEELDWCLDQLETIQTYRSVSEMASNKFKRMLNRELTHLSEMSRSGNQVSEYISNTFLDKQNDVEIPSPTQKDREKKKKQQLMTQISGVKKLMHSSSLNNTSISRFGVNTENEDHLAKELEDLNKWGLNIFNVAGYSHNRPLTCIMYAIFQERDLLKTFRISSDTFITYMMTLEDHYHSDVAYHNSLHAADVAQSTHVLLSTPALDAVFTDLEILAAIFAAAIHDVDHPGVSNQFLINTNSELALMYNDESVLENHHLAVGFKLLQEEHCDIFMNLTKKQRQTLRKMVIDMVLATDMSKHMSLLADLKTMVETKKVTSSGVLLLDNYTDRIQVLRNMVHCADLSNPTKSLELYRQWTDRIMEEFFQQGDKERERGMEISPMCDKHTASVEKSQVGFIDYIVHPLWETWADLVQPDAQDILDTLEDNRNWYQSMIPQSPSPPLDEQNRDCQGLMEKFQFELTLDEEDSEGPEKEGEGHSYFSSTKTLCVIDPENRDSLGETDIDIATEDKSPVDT
Chain of Ubiquitin carboxyl-terminal hydrolase 1 (Homo sapiens) (O94782 whole entry, looked up): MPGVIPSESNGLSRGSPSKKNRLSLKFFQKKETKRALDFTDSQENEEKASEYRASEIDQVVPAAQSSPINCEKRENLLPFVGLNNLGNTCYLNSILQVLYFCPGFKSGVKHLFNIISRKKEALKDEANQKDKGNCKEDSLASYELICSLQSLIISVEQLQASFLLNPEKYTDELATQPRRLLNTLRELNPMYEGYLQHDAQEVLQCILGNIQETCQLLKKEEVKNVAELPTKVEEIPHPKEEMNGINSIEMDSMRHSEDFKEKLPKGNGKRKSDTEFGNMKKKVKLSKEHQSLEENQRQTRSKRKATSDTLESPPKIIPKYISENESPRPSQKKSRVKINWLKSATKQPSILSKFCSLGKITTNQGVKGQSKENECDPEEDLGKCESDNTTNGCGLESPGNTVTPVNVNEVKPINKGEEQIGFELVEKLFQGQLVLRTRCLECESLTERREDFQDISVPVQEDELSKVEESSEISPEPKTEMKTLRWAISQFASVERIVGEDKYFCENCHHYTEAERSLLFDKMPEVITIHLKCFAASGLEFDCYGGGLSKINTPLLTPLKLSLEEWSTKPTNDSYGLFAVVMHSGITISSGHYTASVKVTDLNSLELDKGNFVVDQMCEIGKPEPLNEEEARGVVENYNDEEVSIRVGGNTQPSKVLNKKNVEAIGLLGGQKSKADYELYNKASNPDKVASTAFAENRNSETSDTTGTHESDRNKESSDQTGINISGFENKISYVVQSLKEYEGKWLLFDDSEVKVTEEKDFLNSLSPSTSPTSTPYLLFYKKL
Chain of Dual specificity protein kinase CLK4 (Homo sapiens) (Q9HAZ1 whole entry, looked up): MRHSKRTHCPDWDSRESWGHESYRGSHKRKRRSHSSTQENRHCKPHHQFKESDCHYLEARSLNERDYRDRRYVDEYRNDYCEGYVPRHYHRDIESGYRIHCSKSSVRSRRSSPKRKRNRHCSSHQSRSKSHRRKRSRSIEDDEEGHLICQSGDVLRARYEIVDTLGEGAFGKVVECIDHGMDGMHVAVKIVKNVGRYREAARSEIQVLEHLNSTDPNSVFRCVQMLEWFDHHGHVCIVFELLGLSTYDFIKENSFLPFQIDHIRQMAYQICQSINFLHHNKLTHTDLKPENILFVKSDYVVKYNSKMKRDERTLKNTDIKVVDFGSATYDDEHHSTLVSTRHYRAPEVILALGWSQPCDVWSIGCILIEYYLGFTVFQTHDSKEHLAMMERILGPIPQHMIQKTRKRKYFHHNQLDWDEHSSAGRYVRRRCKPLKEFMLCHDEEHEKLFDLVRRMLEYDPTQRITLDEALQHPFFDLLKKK
Chain of Lysosomal acid glucosylceramidase (Homo sapiens) (P04062 whole entry, looked up): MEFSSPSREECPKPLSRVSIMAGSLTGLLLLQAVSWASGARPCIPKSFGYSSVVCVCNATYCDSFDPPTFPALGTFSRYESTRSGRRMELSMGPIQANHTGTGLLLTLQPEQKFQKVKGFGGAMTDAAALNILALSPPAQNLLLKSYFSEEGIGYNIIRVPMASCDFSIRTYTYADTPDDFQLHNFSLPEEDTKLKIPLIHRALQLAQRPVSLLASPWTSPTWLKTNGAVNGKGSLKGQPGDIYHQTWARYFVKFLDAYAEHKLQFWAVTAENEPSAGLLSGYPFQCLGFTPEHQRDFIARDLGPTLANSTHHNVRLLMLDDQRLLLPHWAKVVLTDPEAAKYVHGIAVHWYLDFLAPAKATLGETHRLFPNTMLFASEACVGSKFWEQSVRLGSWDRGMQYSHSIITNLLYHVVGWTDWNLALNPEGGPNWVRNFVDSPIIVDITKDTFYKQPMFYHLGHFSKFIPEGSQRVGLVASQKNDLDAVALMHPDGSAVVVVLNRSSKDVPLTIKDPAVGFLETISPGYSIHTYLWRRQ
Chain of Cytochrome P450 3A4 (Homo sapiens) (P08684 whole entry, looked up): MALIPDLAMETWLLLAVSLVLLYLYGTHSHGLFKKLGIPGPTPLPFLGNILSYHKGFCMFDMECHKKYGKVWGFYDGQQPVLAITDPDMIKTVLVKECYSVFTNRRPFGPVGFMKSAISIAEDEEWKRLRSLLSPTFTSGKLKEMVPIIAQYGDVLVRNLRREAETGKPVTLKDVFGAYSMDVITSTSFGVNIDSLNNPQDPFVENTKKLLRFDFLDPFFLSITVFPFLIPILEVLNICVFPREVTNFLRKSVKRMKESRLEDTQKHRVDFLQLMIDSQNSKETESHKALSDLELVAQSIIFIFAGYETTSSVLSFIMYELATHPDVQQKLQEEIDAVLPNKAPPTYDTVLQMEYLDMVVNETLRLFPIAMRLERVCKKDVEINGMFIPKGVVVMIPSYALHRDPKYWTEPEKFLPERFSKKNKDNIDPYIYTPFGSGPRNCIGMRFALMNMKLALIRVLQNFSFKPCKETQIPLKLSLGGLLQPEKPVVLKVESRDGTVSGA
Chain of Glucocorticoid receptor (Homo sapiens) (P04150 whole entry, looked up, the tested form may be a part): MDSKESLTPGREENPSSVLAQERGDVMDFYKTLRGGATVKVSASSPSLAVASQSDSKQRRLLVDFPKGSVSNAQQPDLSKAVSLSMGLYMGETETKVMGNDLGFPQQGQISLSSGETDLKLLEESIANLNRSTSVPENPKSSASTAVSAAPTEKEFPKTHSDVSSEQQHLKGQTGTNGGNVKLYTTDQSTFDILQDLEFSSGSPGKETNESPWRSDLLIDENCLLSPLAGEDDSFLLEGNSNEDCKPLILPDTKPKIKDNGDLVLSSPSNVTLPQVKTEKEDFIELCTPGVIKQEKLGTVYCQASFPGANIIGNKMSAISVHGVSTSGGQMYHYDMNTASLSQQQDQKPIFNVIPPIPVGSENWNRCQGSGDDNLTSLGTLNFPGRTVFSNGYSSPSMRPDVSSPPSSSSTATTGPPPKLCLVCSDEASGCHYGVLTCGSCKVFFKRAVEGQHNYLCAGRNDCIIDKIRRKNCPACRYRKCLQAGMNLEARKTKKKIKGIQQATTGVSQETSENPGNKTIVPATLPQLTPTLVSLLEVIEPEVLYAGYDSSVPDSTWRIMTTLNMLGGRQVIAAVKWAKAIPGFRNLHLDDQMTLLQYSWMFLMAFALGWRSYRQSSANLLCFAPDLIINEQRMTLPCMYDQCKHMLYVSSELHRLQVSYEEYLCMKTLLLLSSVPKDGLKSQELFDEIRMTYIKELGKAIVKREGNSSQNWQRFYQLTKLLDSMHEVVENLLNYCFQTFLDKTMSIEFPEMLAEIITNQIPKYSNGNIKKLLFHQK

For the molecule `COc1ccc(-c2nc3cnc(N4CCN(C)CC4)nc3n(C3CC3)c2=O)cc1`, the Potency in experiment [1] is > 11.4 µM (inactive); in experiment [3], 20 µM (active); in experiment [6], > 9.22 µM (inactive); in [7] it was > 46 µM (inactive). The activity change, negative = inhibition was -5.97% (inactive) in [2], -2.54% (inactive) in experiment [4] and 2.69% (inactive) in experiment [10]. In [5], the activity, negative = inhibition was -7.93% (inactive). The Potency result in [8], in experiment [9], in [11], in [12], in experiment [13] and in experiment [14] was “inactive” in each case. The max response worked out at 2.3% in experiment [10] (setting [19]) and 3.44% in [10] (setting [20]).
As for `CN1CCN(c2ncc3nc(-c4ccc(F)cc4)c(=O)n(C4CC4)c3n2)CC1`, the Potency in [1] was > 11.4 µM (inactive); in experiment [3], 12.6 µM (active); in experiment [6] it was > 9.22 µM (inactive); in experiment [7] it was > 46 µM (inactive). The results for the activity change, negative = inhibition in [2], in experiment [4] and in [10] were 9.67% (inactive), 24.4% (inactive) and -0.731% (inactive), respectively. For the same molecule, the activity, negative = inhibition in experiment [5] was 18.6% (inactive). Also, the Potency entry in experiment [8], in [9], in experiment [15], in experiment [11], in [12] and in [13] was “inactive” in each case. In [14], the Potency entry is “inactive”. The values for the max response in [10] (setting [19]) and in [10] (setting [20]) were 7.24% and 4.22%, respectively.
On to `CNC(=O)[C@H]1O[C@@H](n2cnc3c(N)ncnc32)[C@H](O)[C@H]1O`, for which, in experiment [10], the activity change, negative = inhibition was -1.94% (inactive). For the same molecule, the values for the max response in experiment [10] (setting [19]) and in experiment [10] (setting [20]) were -22.6% and -24.5%, respectively.
Consider `CN(C)CCCO[C@H]1C([C@H](O)CO)O[C@@H]2OC(C)(C)O[C@@H]21` (stereo partly specified), for which the activity change, negative = inhibition in experiment [10] is 1.15% (inactive). Moreover, the max response in experiment [10] (setting [19]) was found to be 19.8%; in experiment [10] (setting [20]), 24%.
Consider `COC(=O)[C@@H]1C2CC3c4[nH]c5cc(OC)ccc5c4CCN3CC2C[C@H](OC(=O)c2cc(OC)c(OC)c(OC)c2)C1OC` (stereo partly specified), for which the Potency result in experiment [16] and in [18] was “inactive” in each case. In [17], the Potency is 15.8 µM (active). Also, the activity change, negative = inhibition in experiment [10] was -8.88% (inactive). Moreover, the figures for the max response in [10] (setting [19]) and in experiment [10] (setting [20]) were 3.77% and -5.55%, respectively.
Turning to `C[C@@H](Oc1ccc(Oc2cnc3ccc(Cl)cc3n2)cc1)C(=O)O`, the activity change, negative = inhibition in [10] was -0.184% (inactive). Besides, the max response in experiment [10] (setting [19]) is -7.54%; in experiment [10] (setting [20]) it was -6.55%.
Regarding `COc1ccc2c(c1)[C@@]1(C)CCC[C@](C)(CO)C1CC2` (stereo partly specified), in experiment [15], the Potency was 10 µM (active). Moreover, the Potency result in experiment [16] and in experiment [18] was “inactive” throughout. Moreover, the activity change, negative = inhibition in [10] was 8.34% (inactive). For the same molecule, the results for the max response in experiment [10] (setting [19]) and in [10] (setting [20]) were 17.7% and 28.8%, respectively.
Take `Clc1ccccc1-c1nc(NC2CCNCC2)c2ccccc2n1`: the Potency in [1] was > 11.4 µM (inactive); in [3] it was 20 µM (active); in experiment [6], > 46 µM (inactive); in experiment [7], > 46 µM (inactive); in experiment [11], 10 µM (active); in experiment [12], 12.6 µM (active). Further, the Potency in experiment [13] was 12.6 µM (active). The results for the activity change, negative = inhibition in experiment [2], in experiment [4] and in experiment [10] were -8.89% (inactive), 7.15% (inactive) and 1.68% (inactive), respectively. Moreover, the activity, negative = inhibition in [5] was 3.31% (inactive). Moreover, the Potency result in experiment [8], in experiment [9] and in [14] was “inactive” throughout. Besides, the max response in experiment [10] (setting [19]) came out at 15.1%; in [10] (setting [20]), 17.6%.
On to `COc1ccc(-c2nc3cnc(N4CCN(C)CC4)nc3n(C)c2=O)cc1`, for which the Potency in experiment [1] is > 11.4 µM (inactive); in experiment [3], 25.1 µM (active); in [6], > 9.22 µM (inactive); in experiment [7], > 46 µM (inactive). Also, the activity change, negative = inhibition is 14.5% (inactive) in [2], 27.7% (inactive) in [4] and 1.83% (inactive) in experiment [10]. Further, in experiment [5], the activity, negative = inhibition was 26.5% (inactive). The Potency entry in experiment [8], in experiment [9], in experiment [11], in experiment [12], in [13] and in [14] was “inactive” each time. For the same molecule, the max response is 6.37% in experiment [10] (setting [19]) and 3.68% in experiment [10] (setting [20]).
